Source: PubChem (National Center for Advancing Translational Sciences (NCATS))
VACV mCherry inh – qHTS for Stage-Specific Inhibitors of Vaccinia Orthopoxvirus: mCherry Reporter Primary qHTS | Vaccinia virus mCherry reporter infection, fluorescence | Potency, µM (highest dose often 36.5 µM), without a hit: at the highest dose activity change, negative = inhibition, most hits filed as inhibitors | 310,000 compounds, 0.63% hits | AID 720579, 2013; calls by dose curve; tested in A549 cells; note: % is set by controls: 0 for no effect and ±100 for the full control effect; nearly all actives have a fitted effect of over 35% in size
Pf growth 96h – Primary qHTS for delayed death inhibitors of the malarial parasite plastid, 96 hour incubation. P. falciparum luciferase reporter growth, 96 h. Potency, µM (top dose mostly 28.7 µM), for inactives: top-dose activity change, negative = inhibition, hits mostly inhibitors. 320,000 compounds, 6.9% hits. AID 504834, 2011; note: % is set by controls: 0 for no effect and ±100 for the full control effect
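Compounds incubated with erythrocytes infected by luciferase-expressing P. falciparum (2% hematocrit, 0.05% parasitemia final) for 96 hours, 37 C in 5% CO2. Growth inhibition scored as decreased luciferase luminescence.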
Pf growth 48h – Primary qHTS for delayed death inhibitors of the malarial parasite plastid, 48 hour incubation. P. falciparum luciferase growth in erythrocytes, 48 h. Potency, µM (highest dose often 28.7 µM), for inactives: at the top dose activity change, negative = inhibition, usual class: inhibitors. 310,000 compounds, 5.9% hits. AID 504832, 2011; note: % is set by controls: 0 for no effect and ±100 for the full control effect
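In quantitative HTS format, infected erythrocytes bearing luciferase-reporter parasites were treated for a single generation at 37 C. Luminescence after adding detection reagent served as the growth measure.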
NS1 function inh – qHTS Assay for Inhibitors of Influenza NS1 Protein Function; Potency, µM (highest dose often 46.1 µM), inactives show top-dose activity, positive = more growth; 270,000 compounds, 0.4% hits; AID 2326, 2010; calls by dose curve; note: actives are rising curves; nearly all actives have a fitted effect of over 50% in size
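S. cerevisiae expressing influenza A NS1, grown in glucose, washed, then diluted 1:100 into pH 6.0 -URA galactose medium with 23 nl compound. Growth recovery read as OD600; NS1-free strain serves as control.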
Vaccinia Venus – qHTS for Stage-Specific Inhibitors of Vaccinia Orthopoxvirus: Venus Reporter Primary qHTS. Vaccinia virus Venus reporter expression, fluorescence. Potency, µM (titrated, usually from 36.5 µM), for the others: at the top dose activity change, negative = inhibition, actives largely listed as inhibitors. 330,000 compounds, 0.46% hits; calls by dose curve; tested in A549 cells; note: % is set by controls: 0 for no effect and ±100 for the full control effect; nearly all actives have a fitted effect of over 30% in size
HCV inhibitor – qHTS Assay for Inhibitors of Hepatitis C Virus (HCV). Huh7.5.1 HCVcc-Cre infection, luciferase reporter, 44 h. Potency, µM (highest dose often 41.8 µM), without a hit: at the top dose activity change, negative = inhibition, usual class: inhibitors. 340,000 compounds, 3.4% hits; note: % is set by controls: 0 for no effect and ±100 for the full control effect
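Cells seeded at 1,000/well and cultured 4 h, then compounds added followed by HCVcc-Cre virus (~0.5 moi). After 44 h further culture, luciferase substrate was added, plates held 15 min at room temperature, and luminescence read for 15 sec.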
Active calls of the source: *; i = inactive; ? = inconclusive; nt = no result given; [ ] = remark or other dose. Sampled rows, rich in hits. Any-hit rate of the full collection: about 11%. Unless noted, calls come from the whole dose curve; as a rule, active = well fitted inhibition curve with a large enough effect; inconclusive = small, poorly fitted or top-dose-only effect, or another doubt; inactive = no such curve, though single readings can be large or run the other way. Potency is the fitted concentration of half-maximal effect.

SMILES | VACV mCherry inh | Pf growth 96h | Pf growth 48h | NS1 function inh | Vaccinia Venus | HCV inhibitor
CC(C)=CC(O)C/C(C)=C/COc1ccc2ccc(=O)oc2c1 (configuration not stated) | 10µM* | -16.1% | -9.9% | 8.7% | 10µM* | ?
O=C(Nc1ccc(F)cc1)C1COc2ccccc2O1 (configuration not stated) | nt | 96.1% | 64.8% | -1.4% | nt | 7.2%
CCOC(=O)COn1c(=O)c(-c2ccc(Br)cc2)[n+]([O-])c2ccccc21 | -6.1% | 78.1% | 35.3% | -1.3% | -4.1% | 26.0%
COc1cccc(NC(=O)c2cc(-c3ccncc3)nc3c(C)cc(C)cc23)c1 | -5.0% | ? | ? | 13.8% | -2.9% | 10µM*
c1cc(CNCCc2ccc3c(c2)OCO3)ccn1 | nt | 11.7µM* | -8.1% | -3.7% | nt | -6.2%
COc1ccc(N2CCN(C(c3ccccc3)c3nnnn3Cc3ccc(F)cc3)CC2)cc1 (configuration not stated) | nt | nt | 9.28µM* | 4.7% | ? | -28.0%
Cc1ccccc1N1CC2=C(C1=O)C(c1ccccc1)NC(=O)N2C (configuration not stated) | -20.9% | -4.9% | 0.0% | -5.2% | -6.7% | 16.0%
O=C(NCCCN1CCCC1)C1CCN(C(=O)c2cc3sccc3n2Cc2ccc(F)cc2)CC1 | -26.0% | 10.4µM* | nt | 4.3% | -22.4% | 25.1µM*
CC(=O)O[C@]1(C(C)=O)CC[C@H]2[C@@H]3C=C(Cl)C4=CC(=O)CC[C@]4(C)[C@H]3CC[C@@]21C | -0.7% | ? | 11.7µM* | -9.6% | -8.9% | ?
CCCCOc1ccc(C(=O)C(CN2CCOCC2)c2ccccc2)cc1 (configuration not stated) | 15.8µM* | ? | ? | -24.0% | ? | ?
O=C(c1nn2c(C(F)(F)F)cc(-c3cccs3)nc2c1Cl)N1CCCc2ccccc21 | -6.5% | 10.4µM* | 28.5% | 1.2% | -6.9% | 8.8%
Cc1ccc(-c2noc(CCC(=O)NC3CCCc4ccccc43)n2)cc1 (configuration not stated) | nt | 1.65µM* | -22.6% | -7.7% | -26.8% | -21.6%
C#CCOC(=O)C[N+](C)(C)CC#Cc1ccccc1 | nt | ? | 2.9% | nt | nt | 19.2%
CC(C)Oc1ccc(C(=O)CCN2CCOCC2)cc1 | nt | nt | nt | nt | nt | 2.6%
CC(C)c1nnc(NC(=O)CCC(=O)N2CCN(c3ccccn3)CC2)s1 | nt | 21.7% | 10.2% | 1µM* | nt | 7.3%
CCc1c(C)nc2ncnn2c1Nc1ccccc1C | -17.6% | -2.8% | -4.7% | -0.6% | -17.4% | -4.5%
Cc1cccc(N2CCN(C(=O)CCC(=O)N3Cc4ccccc4Oc4ncccc43)CC2)c1C | ? | ? | ? | -30.6% | -21.9% | ?
COc1cccc(CC(=O)OCC(=O)c2cc(OC)ccc2OC)c1 | nt | 10.6% | -16.1% | nt | nt | 1.1%
CCOC(=O)c1c2c(n(-c3ccc(OC)cc3)c1C)C(=O)C(=O)c1ccccc1-2 | 2.82µM* | nt | nt | nt | 4.47µM* | 7.94µM*
COC(=O)c1cccc(NC(=O)CN2CCOCC2)c1 | -11.5% | 10.4µM* | 33.7% | 0.8% | -5.1% | 18.2%
C/C=C/c1ccc(OCC(=O)Nc2cc(Cl)ccc2-n2cncn2)c(OC)c1 | -21.8% | 11.7µM* | ? | nt | -9.7% | ?
O=C(C1CCCN(S(=O)(=O)c2cccs2)C1)N1CCN(c2ccccc2F)CC1 (configuration not stated) | -10.3% | nt | nt | nt | -1.7% | nt
COCCn1nnnc1C(c1cc2cc(C)ccc2[nH]c1=O)N1CCc2ccccc21 (configuration not stated) | ? | ? | nt | -4.0% | ? | 4.9%
Cc1onc(-c2ccccc2Cl)c1C(=O)NC(=S)Nc1ccccc1F | nt | 46.0% | 4.15µM* | 4.9% | nt | -6.1%
Cc1cc(C)cc(NC2=NCCCS2)c1 | nt | 1.7% | 15.9% | nt | nt | 1.9%
SMILES | VACV mCherry inh | Pf growth 96h | Pf growth 48h | NS1 function inh | Vaccinia Venus | HCV inhibitor
CC(=O)OC1CN2CCC1CC2 (configuration not stated) | nt | 4.78µM* | -5.0% | nt | nt | nt
COc1cccc(-c2cc(C(=O)Nc3ccncc3)c3ccccc3n2)c1 | -11.8% | ? | 0.738µM* | -2.3% | -18.3% | ?
COC(=O)c1ccccc1NC(=O)CSc1nnc(-c2ccncc2)o1 | -15.5%[1.46 µM] | 37.1% | 8.5% | 4.9% | -1.1% | 10.4%
CCN(CC(=O)Nc1ccc(OC)cc1)C(=O)Cc1coc2cc(C)c(C)cc12 | -23.3% | ? | ? | nt | -9.0% | 22.3%
Nc1c(N(CCC2=CCCCC2)C(=O)Cc2ccc(F)cc2)c(=O)[nH]c(=O)n1Cc1ccccc1 | -24.7% | ? | 9.28µM* | nt | -15.5% | ?
COCCCNC(=S)NNC(=O)Cn1nc(C)c(Br)c1C | -7.2% | 9.28µM* | 26.4% | -4.3% | -2.2% | 3.2%
O=S(=O)(NC1CCCCCC1)c1cccc2cccnc12 | -9.5% | 5.22µM* | -7.1% | -5.2% | -5.7% | 5.8%
O=P(Oc1ccccc1)(Oc1ccccc1)C(Nc1ccccc1)c1ccccc1 (configuration not stated) | ? | 1.65µM* | ? | 2.4% | ? | 8.5%
Cc1cccc(NC(=S)NC2CCSc3ccccc32)c1 (configuration not stated) | -21.6% | ? | 11.7µM* | 16.8% | -27.4% | ?
COC(=O)c1ccc(-c2nc3ccccc3o2)cc1 | nt | ? | 91.1% | -27.1% | nt | nt
CCCCNC(=O)C(CC)(ONc1ccccc1C(F)(F)F)c1ccccc1 (configuration not stated) | -10.2% | ? | 13.1µM* | nt | -10.2% | -10.3%
Cc1ccc(CCNC(=O)c2ccc(CS(=O)(=O)Cc3ccc(Cl)cc3)o2)cc1 | -7.8% | nt | nt | nt | -10.1% | nt
O=C(NCc1ccco1)C1(c2ccccc2)CCCC1 | i | 17.1% | -3.2% | 0.5% | -14.9% | 2.5%
